From article PMC5700166

molecular target: T1, GST-Nv-NF-kB (Ser allele) (Nematostella vectensis, UniProt A7UNT2 2-411); assay: protein-binding microarray (PBM); PBM: ~300 nM protein, 6 mM HEPES pH 7.8, 80 mM KCl, 0.5 mM EDTA, 0.5 mM EGTA, 6% glycerol, 35 ng/ul poly-dIdC, 1% milk, 1 h, room temperature; Ap Aiptasia and Nv Nematostella (sea anemones) / Co Capsaspora / Aq Amphimedon (sponge) / Dm Drosophila / Hu human; RHD is the Rel homology domain; high values mean tight binding; details: dsDNA, one strand shown
T1 sequence: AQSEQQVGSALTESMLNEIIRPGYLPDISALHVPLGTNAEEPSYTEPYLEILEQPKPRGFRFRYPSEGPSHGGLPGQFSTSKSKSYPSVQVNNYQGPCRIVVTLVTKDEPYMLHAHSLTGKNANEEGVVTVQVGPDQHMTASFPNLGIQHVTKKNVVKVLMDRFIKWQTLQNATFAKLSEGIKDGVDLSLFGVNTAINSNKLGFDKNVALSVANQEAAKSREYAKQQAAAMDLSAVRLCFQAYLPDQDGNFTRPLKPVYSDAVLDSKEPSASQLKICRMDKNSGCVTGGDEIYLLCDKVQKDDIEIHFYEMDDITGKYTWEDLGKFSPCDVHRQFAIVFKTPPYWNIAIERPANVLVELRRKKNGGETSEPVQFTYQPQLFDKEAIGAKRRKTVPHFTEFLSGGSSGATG

Sequence | binding signal [z-score]
CCGATTAACATCACGTTCCCCCCTGATGTTAATCGGGTCTTGATTCGCTTGACGCTGCTG | 5.78
CCGATTAACATCAGGGGATTAGATGATGTTAATCGGGTCTTGATTCGCTTGACGCTGCTG | 6.46
CCGATTAACATCAGGGAAACCCATGATGTTAATCGGGTCTTGATTCGCTTGACGCTGCTG | 3.84
CCGATTAACATCACGGGGGGGACTGATGTTAATCGGGTCTTGATTCGCTTGACGCTGCTG | 4.38
CCGATTAACATCAGGAATACCCATGATGTTAATCGGGTCTTGATTCGCTTGACGCTGCTG | 3.36
CCGATTAACATCAAGGACTTCCCTGATGTTAATCGGGTCTTGATTCGCTTGACGCTGCTG | 2.77
CCGATTAACATCACGGGACTTCCTGATGTTAATCGGGTCTTGATTCGCTTGACGCTGCTG | 4.98
CCGATTAACATCAAGGAAAACCCTGATGTTAATCGGGTCTTGATTCGCTTGACGCTGCTG | 1.6
CCGATTAACATCAATGGGAAAATTGATGTTAATCGGGTCTTGATTCGCTTGACGCTGCTG | 5.32
CCGATTAACATCAGGGGAGAATATGATGTTAATCGGGTCTTGATTCGCTTGACGCTGCTG | 6.21
CCGATTAACATCAAGGGGGTCCCTGATGTTAATCGGGTCTTGATTCGCTTGACGCTGCTG | 3.02
CCGATTAACATCAGGGGAGTATATGATGTTAATCGGGTCTTGATTCGCTTGACGCTGCTG | 4.21
CCGATTAACATCAGGGGTTCACCTGATGTTAATCGGGTCTTGATTCGCTTGACGCTGCTG | 3.04
CCGATTAACATCAGGGGATCCCATGATGTTAATCGGGTCTTGATTCGCTTGACGCTGCTG | 6.24
CCGATTAACATCACGGACTTCCCTGATGTTAATCGGGTCTTGATTCGCTTGACGCTGCTG | 2.24
CCGATTAACATCAATACACCCCCTGATGTTAATCGGGTCTTGATTCGCTTGACGCTGCTG | 4.34
CCGATTAACATCAATTTCCCATATGATGTTAATCGGGTCTTGATTCGCTTGACGCTGCTG | 3.63
CCGATTAACATCAAGGTAATCCCTGATGTTAATCGGGTCTTGATTCGCTTGACGCTGCTG | 2.34
CCGATTAACATCAAGGAAACCCCTGATGTTAATCGGGTCTTGATTCGCTTGACGCTGCTG | 3.81
CCGATTAACATCACCACTTTCCCTGATGTTAATCGGGTCTTGATTCGCTTGACGCTGCTG | 5.06

Sequence | binding signal [z-score]
CCGATTAACATCATTATGGGAAATGATGTTAATCGGGTCTTGATTCGCTTGACGCTGCTG | 2.21
CCGATTAACATCAGGCATTTCCCTGATGTTAATCGGGTCTTGATTCGCTTGACGCTGCTG | 3.99
CCGATTAACATCAGGGGTGGGAATGATGTTAATCGGGTCTTGATTCGCTTGACGCTGCTG | 1.67
CCGATTAACATCAAACTCTCCCCTGATGTTAATCGGGTCTTGATTCGCTTGACGCTGCTG | 4.93
CCGATTAACATCACCAAAATCCCTGATGTTAATCGGGTCTTGATTCGCTTGACGCTGCTG | 2.71
CCGATTAACATCACTAAATTCCCTGATGTTAATCGGGTCTTGATTCGCTTGACGCTGCTG | 5.8
CCGATTAACATCAGGGAGGGTAATGATGTTAATCGGGTCTTGATTCGCTTGACGCTGCTG | 2.16
CCGATTAACATCAAAGAAATCCCTGATGTTAATCGGGTCTTGATTCGCTTGACGCTGCTG | 4.02
CCGATTAACATCAGGCACTCCCCTGATGTTAATCGGGTCTTGATTCGCTTGACGCTGCTG | 2.69
CCGATTAACATCAGGGAGCTACCTGATGTTAATCGGGTCTTGATTCGCTTGACGCTGCTG | 1.68
CCGATTAACATCAGGGAGATTTGTGATGTTAATCGGGTCTTGATTCGCTTGACGCTGCTG | 3.43
CCGATTAACATCAGGGAATTATATGATGTTAATCGGGTCTTGATTCGCTTGACGCTGCTG | 5.77
CCGATTAACATCAGACTGGGAAATGATGTTAATCGGGTCTTGATTCGCTTGACGCTGCTG | 1.66
CCGATTAACATCAGGGGGTTACATGATGTTAATCGGGTCTTGATTCGCTTGACGCTGCTG | 4.94
CCGATTAACATCAGGAATATACCTGATGTTAATCGGGTCTTGATTCGCTTGACGCTGCTG | 1.48
CCGATTAACATCAGGGGTTTAACTGATGTTAATCGGGTCTTGATTCGCTTGACGCTGCTG | 1.69
CCGATTAACATCAGGGAACTTTATGATGTTAATCGGGTCTTGATTCGCTTGACGCTGCTG | 3.6
CCGATTAACATCACGAAAATCCCTGATGTTAATCGGGTCTTGATTCGCTTGACGCTGCTG | 4.09
CCGATTAACATCAGGGAAAGGAATGATGTTAATCGGGTCTTGATTCGCTTGACGCTGCTG | 2.07
